The term inhibition denotes the drop in the measured response relative to a control, in per cent.

Structures are written as SMILES. Unmarked numbers belong to inactive results. Activity calls are given as the source filed them.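 The calls were made as follows: active = inhibition of the reporter signal at or above 50%; inactive = inhibition below 50%.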

This test can be described thus: inhibitors of poly I:C-induced TLR3 signaling, primary screen, cell-based, poly I:C stimulus, luciferase, 10K MLSCN set (AID 602277). The conditions noted are these: HEK293-TLR3 RL24 IRF3 luciferase reporter, at 10 µM, active compounds read high. On the technique in general: In a reporter assay the amount or activity of a reporter protein is the signal.
For the compound `CCCn1c2c(c(O)c(C(=O)Nc3ccc(C)cn3)c1=O)CCCC2`, the inhibition was 10.7%.
For `CCCC1(C(=O)OCC)NC(c2ccc(N(C)C)cc2)C2C(=O)N(c3ccccc3)C(=O)C21` (stereo not given) the value was 20.7%; for `COc1cc(C2C(C(=O)c3ccc(C)o3)=C(O)C(=O)N2c2cc(C)on2)cc(Br)c1O` (stereo not given), 19.1%; for `CCCCc1cc(=O)oc2c(CN3CCCC3)c(O)c(Cl)cc12`, 19.7%.
The figure for `Cc1ccccc1-c1nc(CN2CCC(C(=O)NCc3cccnc3)CC2)c(C)o1` is 17.2%; for `O=C(Nc1ccc(Cc2ccncc2)cc1)C1CC1` it is 15.6%.
For `Nc1cc(C(=O)O)ccc1Nc1ccc(F)c(F)c1` the value was -4.51%; for `CSc1nc2c(ccc3ccccc32)o1`, -21.2%; for `CCCCSc1nc2c(cnn2-c2ccc(Cl)cc2)c(=O)[nH]1`, 16.6%.
As to `CC(NO)C(C)(C)NO` (stereo not given), the inhibition was 10.7%.
For `CCCCOc1ccc(C(=O)Nc2ccc(N3CCN(C(=O)C(C)C)CC3)cc2)cc1` the value was -10.4%; for `O=c1[nH]c2ccccc2nc1NCCN1CCOCC1`, 1.66%; for `CCOC(=O)c1ccccc1NC(=O)COC(=O)C1=COCCO1`, 2.55%.
The figure for `COCCCNC(=O)C(Cc1ccccc1)NS(=O)(=O)c1ccc2c(c1)c(=O)n(C)c(=O)n2C` (stereo not given) is 19.2%; for `Cc1nc2cc(CO)ccc2n1C` it is 14.4%; for `NCC(O)COc1ccc2c(c1)OCO2` (stereo not given) it is 3.66%.
For `Nc1nc2sc3c(c2c(=O)s1)CCCC3`, the inhibition is -23.7%.
Regarding `COc1cccc(OC)c1C(=O)N1CCN(S(=O)(=O)c2ccccc2)CC1`, the inhibition is 19.4%.
Turning to `COc1ccc(C(NC(=O)c2ccco2)c2ccc(OC)c(OC)c2)cc1` (stereo not given), the inhibition is 18.1%.
Consider `O=C(O)C1CC(=O)N(c2ccc(OCc3ccccc3Cl)cc2)C1` (stereo not given), for which the inhibition was 23.2%.
For `O=C(CCSc1nnc(-c2ccncc2)o1)Nc1ccccc1` the value was 12.2%; for `CCNS(=O)(=O)c1c(C)cc(N2CCCC2=O)cc1C`, 0.215%; for `CN(C)C(CNc1nnnn1-c1ccccc1)c1ccco1` (stereo not given), 19.2%.
For `Cn1c(-c2ccccc2)c(CCO)c2ccccc21` the value was 6.66%; for `CCOC(=O)C1C(=O)NC(SCC(=O)Nc2nccs2)=C(C#N)C1c1ccccc1OCC` (stereo not given), 20.1%; for `c1ccc2nc(-c3nc4ccccc4[nH]3)ccc2c1`, -35.5%.
Regarding `COc1cc(-c2nc(S(=O)(=O)c3ccccc3)c(N3CCOCC3)o2)cc(OC)c1OC`, the inhibition is 15.3%.
For `O=C(N1CCN(Cc2ccccc2)CC1)C12CC3CC(CC(C3)C1)C2` the value was 8.52%.
The figure for `CC(=O)c1c(NCCc2ccccc2)cc(C)oc1=O` is 11%; for `O=C(NCCCN1CCN(CCCNC(=O)c2ccc(F)cc2)CC1)c1ccc(F)cc1` it is 23.9%.
For `C=CCn1c(SCc2cc(=O)n3ccsc3n2)nnc1C1CCCCC1` the value was 21.1%.
`Oc1c(Cl)cc(Cl)c2c1NCCC2`: the inhibition is 31.8%.
The figure for `CN(C)S(=O)(=O)c1ccc2c(c1)C(CC(=O)O)OC2=O` (stereo not given) is 26.3%; for `COc1cc(OC)cc(-n2nnnc2SCC(=O)N2CCCC2)c1` it is 23.1%; for `CCC(=O)N1CCc2cc(Br)cc(S(=O)(=O)C3(C(=O)OC)CC3)c21` it is 18%.
The figure for `COC(=O)C(C)Sc1nc2c(c(=O)n(C)c(=O)n2C)n1Cc1cccc(C)c1` (stereo not given) is 26.2%; for `Cn1c(SCc2ccc3c(c2)OCO3)nnc1-c1ccccc1` it is -38.3%; for `Cc1nn(-c2ccc(F)cc2)c(C)c1NS(=O)(=O)c1ccc(Cl)cc1` it is 18.8%.
For `CC1(C)OC(=O)C(=CNc2ccccc2)C(=O)O1` the value was 99% (active); for `CCCCCn1c(CN(C)Cc2ccccc2)nc2c1c(=O)n(C)c(=O)n2C`, -3.26%.

The values are drawn from PubChem BioAssay.
